The results in this text go back to PubChem BioAssay (NCI).

About 83,000 compounds went through this panel and 20% of them were active in at least one assay; those are over-represented in the sample as a whole.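 Note: values are percent growth. 100 is the growth of untreated cells, values between 100 and 0 indicate rising inhibition; between -100 and 0 indicates cell death.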 Values without a mark were called inactive. Calls of active or inactive are those of the source. How the source made its calls: active means growth percent below 10; inactive means the rest.

The first experiment concerns HT29 colon. Kind of experiment: NCI-60 one-dose screen, 48 h (100 = growth as untreated, 0 = no growth, -100 = all killed). To be noted: 10 µM unless noted.
Consider `Nc1c(C(=O)Nc2cccc3ccccc23)sc2nc3c(cc12)CCCC3`, for which the growth is 2.73% (active).

For the compound `COc1ccc(OCC(CO)N2CCN(c3ccccc3)CC2)cc1` (stereo not drawn), the growth is 98.2%. For the compound `Clc1ccc2[nH]cc(-c3nc(-c4c[nH]c5ncccc45)cs3)c2c1`, the growth is 16.1%.

For the compound `C=C(C)[C@@H]1CC[C@]2(CN)CC[C@]3(C)[C@H](CC[C@@H]4[C@@]5(C)CCC(=O)NC(C)(C)[C@@H]5CC[C@]43C)[C@@H]12`, the growth was 11.5%. As to `C/C(=N\Nc1ccc2ccccc2n1)c1ccccn1`, the growth was -2.94% (active). For `C[N+](C)(CCCCCC[N+](C)(C)C1c2ccccc2-c2ccccc21)C1c2ccccc2-c2ccccc21`, the growth was 110%.

Another experiment deals with SNB-75 CNS. The experiment is described as above. To be noted: 10 µM unless noted.
Take `C[C@H]1[C@@H]2[C@H]3CC[C@@H]4[C@@]5(C)Cc6c([nH]c7ccccc67)C(C)(C)[C@@H]5CC[C@@]4(C)[C@]3(C)CC[C@]23CO[C@]1(C)[C@@H](C(=O)/C=C/c1ccccn1)C3`: the growth was 90.9%. For `CCCC1CCCCN1C(=O)OCC(C)C` (stereo not drawn), the growth was 99.5%. In the case of `N#CC1C(=N)Cc2ccccc2-c2ccccc21` (stereo not drawn), the growth was 54.3%. On the same count and under the same terms, as for `Cc1cc(C)nc(NC(N)=NCCc2ccccc2)n1`, the figure is 23.7%; as for `N=c1c(S(=O)(=O)c2ccccc2)cc2c(=O)n3ccccc3nc2n1C1CCCC1`, 61.1%. The same measure, in the same setting: the same measure for `CCOc1ccc(NC(=O)c2ccccc2-c2ccccc2C(=O)O)cc1`: 91.3%; for `CCCCC[C@H]1C/C=C2/C(=O)C=C[C@@H]2C/C=C\CCCC(=O)O[C@@H](CCCCC)C/C=C2/C(=O)C=C[C@@H]2C/C=C\CCCC(=O)O1`: -80.8% (active). Take `CC(C)=CCC/C(C)=C/CC/C(C)=C/CC/C(C)=C/CSC[C@H](NC(=O)CCCCCN1CCN(C)CC1)C(=O)NC1CCCCC1`: the growth is 81.5%. With `O=C(/C=C/c1ccc2ccccc2c1)Nc1ncc(Cc2ccccc2)s1`, the growth was 34.4%.

Regarding `C=C(C)[C@@H]1CC[C@]2(C(=O)O)CC[C@]3(C)[C@H](CC[C@@H]4[C@@]5(C)C/C(=C/c6ccc(OC)cc6)C(=O)C(C)(C)[C@@H]5CC[C@]43C)[C@@H]12`, the growth is 27.2%. Take `COc1ccc2c(c1)c(-c1nc(-c3cn(C)c4ncccc34)cs1)cn2CCCN1CCCCC1`: the growth was 77.5%. In the case of `C#CCC(C)(O)/C=C/C1=C(C)CCCC1(C)C` (stereo not drawn), the growth was 87%. `C=C(C)[C@@H]1CC[C@]2(C=NCCCNCCCCNCCCN)CC[C@]3(C)[C@H](CC[C@@H]4[C@@]5(C)CCCNC(C)(C)[C@@H]5CC[C@]43C)[C@@H]12`: the growth is 114%. The same measure, in the same setting: as for `Nc1ccc(Br)cn1`, the figure is 87.3%; as for `COc1cccc(-c2nn(-c3ccccc3)cc2-c2ccnc(NCCNS(=O)(=O)c3ccc(Cl)cc3)c2)c1`, 66.2%; as for `COc1ccc(C2CC(=O)c3c(nc4ccc(Cl)cc4c3N)C2)cc1` (stereo not drawn), 95.7%.

With `COc1cc2c(cc1-c1c(C)noc1C)ncc1nc(C3CCC(F)(F)CC3)n([C@@H](C)COC(F)F)c12`, the growth was 23.4%. For `CC1(n2nnnc2N2CCCN(c3ncccc3N)CC2)CCC1`, the growth is 81.7%.

Consider `O=C(O[C@@H]1Cc2c(O)cc(O)cc2O[C@@H]1c1cc(O)c(O)c(O)c1)c1cc(O)c2c(c1)OCO2`, for which the growth was 93.8%.

On to `C=C(C)[C@@H]1CC[C@]2(C(=O)O)CC[C@]3(C)[C@H](CC[C@@H]4[C@@]5(C)C/C(=C/c6cccc(I)c6)C(=O)C(C)(C)[C@@H]5CC[C@]43C)[C@@H]12`, for which the growth was -36.5% (active). With `NC1=NN=C2N(N)C(=O)c3cnn(-c4ccccc4)c3N2c2nc(-c3ccccc3)cc(-c3ccccc3)c21`, the growth is 86.2%. With `CCSc1ncnc2c1ncn2C1OC(CO)C(O)C1O` (stereo not drawn), the growth was 57%. As to `COc1ccc(-c2nc3ccccn3c2-c2nc3ccc(Cl)cc3[nH]2)cc1`, the growth was 67.5%.

Take `CC(=O)OC[C@]12CC[C@@H](/C(C)=N/O)[C@@H]1[C@H]1CC[C@@H]3[C@@]4(C)CCCNC(C)(C)[C@@H]4CC[C@@]3(C)[C@]1(C)CC2`: the growth was 63.9%. As for `OCC12CCCC(CO)(COC1)C2O` (stereo not drawn), the growth is 96.4%. With `Cc1ccc(N(CC(=O)Nc2ccc(S(=O)(=O)N3CCC(N4CCCC4)CC3)cc2)S(=O)(=O)c2ccc(Cl)cc2)cc1`, the growth was 62.7%. Regarding `CC[C@]12C=CCN3CC[C@@]4(c5cc([C@H]6CCC(=O)N6)c(OC)cc5N(C)[C@H]4[C@@](O)(C(=O)OC)[C@@H]1OC(C)=O)[C@@H]32`, the growth is 81.6% [2.5 µM]. As for `Brc1ccc(Cn2nnnc2-c2ccn(-c3ccccc3)n2)cc1`, the growth was 90.1%.

As to `COC(=O)c1cc(=O)nc(N/N=C/c2ccc(C)cc2)s1`, the growth is 91.7%.

`Cc1ccc2oc(=O)cc(-c3sc(N4CCCCC4)nc3-c3ccccc3)c2c1`: the growth was 78.1%. The same measure, in the same setting: the same measure for `CC1(C)CC[C@]2(C(=O)Nc3ccccn3)CC[C@]3(C)C(=CC[C@@H]4[C@@]5(C)C/C(=C/c6ccncc6)C(=O)C(C)(C)[C@@H]5CC[C@]43C)[C@@H]2C1`: 91.6%; for `Nc1c(C(=O)Nc2cccc3ccccc23)sc2nc3c(cc12)CCCC3`: 37.9%. Regarding `COc1ccc(OCC(CO)N2CCN(c3ccccc3)CC2)cc1` (stereo not drawn), the growth was 97.4%. Still for that read-out and setting: as for `Clc1ccc2[nH]cc(-c3nc(-c4c[nH]c5ncccc45)cs3)c2c1`, the figure is 56.8%. With `C=C(C)[C@@H]1CC[C@]2(CN)CC[C@]3(C)[C@H](CC[C@@H]4[C@@]5(C)CCC(=O)NC(C)(C)[C@@H]5CC[C@]43C)[C@@H]12`, the growth was 85.5%. Same read-out and setting: the same measure for `C/C(=N\Nc1ccc2ccccc2n1)c1ccccn1`: 35.3%; for `C[N+](C)(CCCCCC[N+](C)(C)C1c2ccccc2-c2ccccc21)C1c2ccccc2-c2ccccc21`: 95%.
